The results in this text go back to PubChem BioAssay (NCI).

The panel holds about 83,000 compounds, 20% with a hit somewhere; the sample as a whole holds those more often.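 Values shown are percent growth following 48 h exposure of cells in 96-well plates to a single concentration of compound; below 10 was considered active.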 Values without a mark were called inactive. Activity calls are given as the source filed them.

Test systems include NCI-H23 lung; NCI-H226 lung; NCI-H322M lung; HOP-62 NSCLC; NCI-H460 lung; NCI-H522 lung; A549/ATCC NSCLC; 786-0 renal; COLO 205 colon; DU-145 prostate; K-562 leukemia; MDA-MB-231 breast; RXF 393 renal; SF-268 CNS; SF-295 CNS; SF-539 CNS; UACC-257 melanoma; M14 melanoma; HCT-15 colon; MALME-3M melanoma.
Holding throughout (experiment): NCI-60 one-dose screen, 48 h (100 = growth as untreated, 0 = no growth, -100 = all killed)
Details in all cases: 10 µM

On to `O=C(O)C(SC(C(=O)O)c1ccccc1)c1ccccc1` (stereo not drawn), for which the growth in the assay with NCI-H23 lung is 99.8%; with NCI-H226 lung, 95.9%; in the assay with NCI-H322M lung it was 118%; with HOP-62 NSCLC, 107%; with NCI-H460 lung it was 110%; with NCI-H522 lung, 108%. For the same molecule, the growth in the assay on A549/ATCC NSCLC is 103%; in the assay on 786-0 renal, 103%; in the assay with COLO 205 colon, 113%; in the assay with DU-145 prostate it was 104%; with K-562 leukemia, 98.6%; in the assay with MDA-MB-231 breast, 115%. Besides, the growth in the assay with RXF 393 renal was 106%; with SF-268 CNS it was 106%; with SF-295 CNS, 115%; in the assay on SF-539 CNS it was 115%; with UACC-257 melanoma it was 104%; with M14 melanoma it was 109%. In addition, in the assay on HCT-15 colon, the growth is 99.8%.

On to `C[N+](C)(C)c1ncnc2nc[nH]c12`, for which the growth with NCI-H23 lung is 93.8%; in the assay with NCI-H226 lung it was 99.1%; in the assay with NCI-H322M lung it was 67%; with HOP-62 NSCLC it was 98%; in the assay with NCI-H460 lung it was 104%; in the assay on NCI-H522 lung, 97.1%. Moreover, the growth with A549/ATCC NSCLC is 108%; with 786-0 renal, 89.8%; with COLO 205 colon, 104%; with DU-145 prostate, 116%; in the assay with K-562 leukemia, 73.3%; in the assay on MDA-MB-231 breast, 111%. For the same molecule, the growth in the assay with SF-268 CNS is 102%; in the assay on SF-295 CNS it was 87.8%; in the assay with SF-539 CNS, 97.6%; with UACC-257 melanoma, 91.5%; in the assay with M14 melanoma, 93.8%; with HCT-15 colon, 94.2%.

In the case of `COc1ccc2c(c1)N(CCO)C1=C(C(=O)OC1)C2c1ccc(OC)c(OC)c1` (stereo not drawn), the growth in the assay with NCI-H23 lung is 46.1%; in the assay on NCI-H226 lung, 46.7%; in the assay with NCI-H322M lung it was 61.3%; in the assay with HOP-62 NSCLC, 39%; in the assay on NCI-H460 lung, 16.9%; in the assay on NCI-H522 lung, -12.4% (active). Also, the growth with A549/ATCC NSCLC was 50.4%; with 786-0 renal, 42.2%; in the assay with COLO 205 colon, 29.7%; with DU-145 prostate it was 55.6%; with K-562 leukemia it was 19.8%; in the assay on MDA-MB-231 breast it was 68%. Further, the growth with RXF 393 renal is 28.2%; in the assay on SF-268 CNS, 54.3%; in the assay with SF-295 CNS it was 7.46% (active); in the assay on SF-539 CNS it was 13%; in the assay on UACC-257 melanoma, 53.7%; in the assay with M14 melanoma it was 36.1%. Besides, the growth in the assay on HCT-15 colon was 39.6%.

For `Oc1[nH]c2ccc(Cl)cc2c1/C=c1/ccc2c(c1)N=C(c1cc(F)cc(F)c1)N=2`, the growth in the assay with NCI-H23 lung is 64%; in the assay on NCI-H226 lung, 86.1%; in the assay with NCI-H322M lung, 93.2%; in the assay on HOP-62 NSCLC, 58.7%; in the assay with NCI-H460 lung it was 63.8%; with NCI-H522 lung, 33.7%. Besides, the growth with A549/ATCC NSCLC was 57.4%; in the assay with 786-0 renal, 85.9%; with COLO 205 colon it was 77.1%; in the assay with DU-145 prostate, 81.8%; in the assay on K-562 leukemia, 14.8%; with MDA-MB-231 breast it was 79.3%. For the same molecule, the growth with RXF 393 renal was 61.6%; with SF-295 CNS it was 46.7%; in the assay on SF-539 CNS it was 83.3%; in the assay with UACC-257 melanoma, 70.5%; in the assay on M14 melanoma, 68.5%; in the assay with HCT-15 colon, 46.1%.

In the case of `COc1ccc(-c2nc3sc(-c4ccccc4)c(-c4ccccc4)n3c2/C=C/C(=O)c2ccccn2)cc1`, the growth with NCI-H23 lung was 97.4%; in the assay with NCI-H226 lung, 84%; in the assay on NCI-H322M lung it was 112%; with HOP-62 NSCLC, 134%; with NCI-H460 lung it was 87%; with NCI-H522 lung, 6.21% (active). Also, the growth in the assay with A549/ATCC NSCLC was 87.7%; in the assay on 786-0 renal, 98.7%; in the assay with COLO 205 colon it was 76.4%; in the assay with DU-145 prostate it was 96.7%; in the assay with K-562 leukemia it was 66%; in the assay on MDA-MB-231 breast it was 75.9%. For the same molecule, the growth in the assay with RXF 393 renal was 84%; in the assay on SF-268 CNS it was 88%; in the assay on SF-295 CNS it was 99.5%; with SF-539 CNS, 83.7%; in the assay with UACC-257 melanoma, 87.2%; in the assay with M14 melanoma, 89%. For the same molecule, the growth with HCT-15 colon was 60.6%.

`CCCCCCCCCCCC[n+]1ccc(C(N)=O)cc1`: the growth with NCI-H23 lung is 23.5%; in the assay with NCI-H226 lung it was 35%; with NCI-H322M lung, 88.7%; in the assay on HOP-62 NSCLC, 33.7%; in the assay with NCI-H460 lung, 16.8%; in the assay on NCI-H522 lung, 4.75% (active). Moreover, the growth in the assay with A549/ATCC NSCLC was 73.7%; in the assay on 786-0 renal, 40%; in the assay with COLO 205 colon, -73% (active); in the assay with DU-145 prostate, 43%; in the assay with K-562 leukemia, 7.8% (active); in the assay with MDA-MB-231 breast it was 28.4%. In addition, the growth with RXF 393 renal is -23.4% (active); with SF-268 CNS, 22.1%; in the assay on SF-295 CNS, 33.6%; in the assay on SF-539 CNS, 8.16% (active); in the assay with UACC-257 melanoma, 29.6%; with HCT-15 colon it was 87.3%.

`COc1cc([C@@H]2c3cc4c(cc3C(Br)[C@H]3COC(=O)[C@H]23)OCO4)cc(OC)c1OC` (stereo partly drawn): the growth is 4.09% (active) in the assay with NCI-H23 lung; 97.8% in the assay with NCI-H226 lung; 42.2% with NCI-H322M lung; -13% (active) with HOP-62 NSCLC; -50.8% (active) with NCI-H460 lung; -46.5% (active) in the assay with NCI-H522 lung. The growth is -24% (active) in the assay on A549/ATCC NSCLC; 9.16% (active) in the assay with 786-0 renal; -88.4% (active) with COLO 205 colon; -82.4% (active) in the assay on DU-145 prostate; 31.5% in the assay with MALME-3M melanoma; -5.49% (active) in the assay on MDA-MB-231 breast. Also, the growth in the assay with SF-268 CNS is -29.9% (active); in the assay with SF-295 CNS, -15.4% (active); in the assay on SF-539 CNS, -44.5% (active); in the assay on UACC-257 melanoma it was 16.2%; in the assay with M14 melanoma, -8.65% (active); with HCT-15 colon, -3.53% (active).

In the case of `NC(=O)SCC(=O)Nc1ccc(S(N)(=O)=O)cc1`, the growth was 106% in the assay with NCI-H23 lung; 93% with NCI-H226 lung; 121% in the assay with NCI-H322M lung; 101% in the assay with HOP-62 NSCLC; 108% in the assay on NCI-H460 lung; 105% in the assay with NCI-H522 lung. In addition, the growth is 103% with A549/ATCC NSCLC; 107% in the assay with 786-0 renal; 107% with COLO 205 colon; 112% in the assay on DU-145 prostate; 108% in the assay on K-562 leukemia; 106% in the assay with MDA-MB-231 breast. Moreover, the growth in the assay with RXF 393 renal is 99%; in the assay on SF-268 CNS, 106%; in the assay on SF-295 CNS, 107%; in the assay with SF-539 CNS, 100%; in the assay on UACC-257 melanoma, 101%; in the assay on M14 melanoma it was 105%. The growth in the assay with HCT-15 colon was 109%.
